Results: PubChem BioAssay AID624168 (Sanford-Burnham Center for Chemical Genomics, 2012)
Screen size: about 360,000 compounds; about 800 (0.22%) were called active. The list comes from a sample in which actives are over-represented; it also holds similar structures and randomly drawn compounds. Values without a mark were called inactive.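 Rule for the calls: active = activation of at least 8% versus controls, or a plate z-score of at least 8; inactive = the rest.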

Test: compounds raising alpha-dystroglycan glycosylation – uHTS, Pro5-aDG cells, AlphaScreen, primary screen (AID 624168);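 note: Pro5 are CHO cells carrying HIG-tagged alpha-DG that lacks glycosylation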
Settings: alpha-DG glycosylation AlphaScreen (IIH6), at 10 µM, active compounds read high, 0% Pro5, 100% B10-LARGE cell signal
Compound `CC1=C(C(=O)NC2CC(C)(C)Cc3c2cnn3-c2ccc(C)cc2)OCCO1` (configuration not stated) has an activation of 0.4%.
With `COCCNC(=O)C(OC(=O)c1cccs1)c1ccc(F)cc1` (configuration not stated) the activation was -0.1%.
Work on `O=C(OCC(=O)N1CCc2ccccc21)c1ccc([N+](=O)[O-])cc1` yielded an activation of 0.1%.
In the case of `COc1cc(CNCCN(C)C)ccc1OCc1c(F)cccc1Cl`, the activation is reported as 8.5% (active).
Work on `c1ccc2c(C[n+]3csc4ccccc43)cccc2c1` yielded an activation of -0.1%.
For `CC(C)Oc1cc(F)ccc1-c1cc(C(=O)Nc2ccc(F)cc2)[nH]n1`, the activation was 0%.
For `COc1ccc(CCCNC(=O)C2Cc3c(-c4cccc(C(N)=O)c4)ccnc3O2)cc1` (configuration not stated), the activation was 0.1%.
In the case of `OC[C@@H]1CN(C2CCCC2)C[C@H](n2cnc3c(NC4CCC4)ncnc32)O1`, the activation is reported as 0.3%.
For `O=C(NCc1cccnc1)c1ccc(CS(=O)(=O)c2ccc(Br)cc2)o1`, the activation was -0.2%.
In the case of `CCCn1c(=N)n(CC(=O)c2ccc(Cl)c(Cl)c2)c2ccccc21`, the activation is reported as 9.7% (active).
`COc1cc(C(=O)NCCOC(=O)c2cccc(N(C)C)c2)cc(OC)c1OC` gave an activation of 0%.
Work on `CC(NCc1ccccc1OC1CCCC1)c1ccccc1` (configuration not stated) yielded an activation of 0.5%.
In the case of `CCOc1ccc(OCC(=O)Nc2c3c(nn2C(C)(C)C)CS(=O)(=O)C3)cc1`, the activation is reported as 7.3% (active).
`COC(=O)c1ccc(C(=O)NC2CC(C)(C)Cc3c2cnn3-c2ccc(F)cc2)nc1` (configuration not stated) showed an activation of 0%.
Compound `OC(CN=c1sc2ccccc2n1CC(O)COc1ccccc1)COc1ccccc1` (configuration not stated) has an activation of 0.6%.
For `CCN(CC)CCNCc1ccc(OCc2ccc(Cl)nc2)c(OC)c1`, the activation was 0.3%.
Compound `CCOC(=O)C1(CCOc2ccccc2)CCN(C(=O)c2cncs2)CC1` has an activation of 0.1%.
In the case of `OCC1OC(n2cnc3c(N4CCCC4)ncnc32)C(O)C1O` (configuration not stated), the activation is reported as -0.1%.
`CCCCNCc1ccc(SC)cc1` showed an activation of 0.3%.
With `CCn1cc(CN2CCC(C(=O)Nc3cccc(-c4cccc(Cl)c4)c3)CC2)c(C)n1` the activation was 7.1% (active).
With `CCc1[nH]nc(C(=O)N2CCCC(CNS(=O)(=O)c3cccs3)C2)c1C` (configuration not stated) the activation was 0.1%.
`COc1ccc(C)cc1NC(=O)CN(C)S(=O)(=O)c1ccc2c(c1)n(C)c(=O)c(=O)n2C` showed an activation of -0.2%.
For `CCOc1cc(CNCCN(C)C)c(Cl)cc1OCC(=O)NCCc1ccccc1`, the activation was 0.7%.
In the case of `COc1ccc(C23NCCN2C(=O)c2ccccc23)cc1` (configuration not stated), the activation is reported as -0.1%.
Compound `CC(Sc1nnc(-c2ccccc2F)n1C1CC1)C(N)=O` (configuration not stated) has an activation of 0.1%.
For `CCCOc1ccc(C2NC(=O)NC(c3ccccc3)=C2C(C)=O)cc1OCC` (configuration not stated), the activation was -0.1%.
In the case of `CN1CCN(S(=O)(=O)c2cccc(C(=O)Nc3cccc(S(N)(=O)=O)c3)c2)CC1`, the activation is reported as -0.1%.
Work on `Cc1ccc(F)c(S(=O)(=O)NC(=O)C2(C)CCN2C(=O)c2ccco2)c1` (configuration not stated) yielded an activation of -0.2%.
With `COc1c(C)cc(C(O)c2ncc(-c3cccc(C(F)(F)F)c3)[nH]2)cc1C` (configuration not stated) the activation was 0.3%.
Work on `Cc1[nH][nH]c(=O)c1C(c1ccc(-c2ccc(Cl)cc2)o1)c1c(C)[nH][nH]c1=O` yielded an activation of 0%.
In the case of `CCNC(=O)NC(=O)C(C)OC(=O)c1cc(S(=O)(=O)N2CCCCCC2)ccc1OC` (configuration not stated), the activation is reported as 0%.
In the case of `CC(C)Nc1ncnc2c1ncn2[C@H]1CN(Cc2ccncc2)C[C@@H](CO)O1`, the activation is reported as 0.2%.
Compound `CCOC(=O)N1CCN(S(=O)(=O)c2ccc(C(=O)Nc3ccc(F)cc3F)cc2)CC1` has an activation of -0.1%.
For `COc1cccc(CN(C)CC2CCCN(CCc3ccc(Cl)cc3)C2)c1OC` (configuration not stated), the activation was 0%.
For `Cc1ccc(NC(=O)c2ccc(Oc3ncccn3)cc2)cc1`, the activation was 5.5% (active).
In the case of `Cc1[nH]c(C)c(S(=O)(=O)N2CCN(c3cccc(C(F)(F)F)c3)CC2)c1C(=O)N1CCCCC1`, the activation is reported as -0.4%.
Compound `Cc1cc(C)c(C#N)c(SCC(=O)NN2CC(=O)N(c3ccccc3F)CC2=O)n1` has an activation of -0.2%.
In the case of `Cc1ccccc1NC(=O)CCNS(=O)(=O)c1ccc2[nH]c(=O)oc2c1`, the activation is reported as -0.2%.
In the case of `CCc1noc(C)c1C(=O)N1CCCSC1=Nc1ccccc1OC`, the activation is reported as -0.1%.
In the case of `O=C(Cn1c(=O)sc2ccccc21)Nc1ccc2c(c1)OCCO2`, the activation is reported as 0.4%.
For `Clc1ccc(-c2cc(C3CCNCC3)[nH]n2)c(Cl)c1`, the activation was 11.1% (active).
Compound `O=C(/C=C/c1ccc(Cl)cc1)NCCCn1ccnc1` has an activation of -0.1%.
Compound `Cc1ccsc1C(=O)NCCc1ccco1` has an activation of -0.1%.
In the case of `COc1ccccc1C1SCCN1C(=O)c1ccc([N+](=O)[O-])cc1` (configuration not stated), the activation is reported as 6.9% (active).
With `CC1(C)CC(=O)C=C(NC2CC(C)(C)NC(C)(C)C2)C1` the activation was -0.2%.
For `O=C1CC(c2cccc(Br)c2)C2=C(CCCC2=O)N1` (configuration not stated), the activation was 0%.
Compound `CCOC(=O)c1ccc(NC(=O)CCn2c(=O)oc3ccccc32)cc1` has an activation of 0%.
Work on `CCOCCCNCc1ccc(OCc2ccc(F)cc2)c(OC)c1` yielded an activation of 0.1%.
Compound `CCOc1ccc(C(=O)Nc2c3c(nn2-c2ccccc2)CS(=O)(=O)C3)cc1` has an activation of 0.3%.
`CC(C#N)OC(=O)c1cccnc1SCC(=O)Nc1ccc2c(c1)OCO2` (configuration not stated) showed an activation of 0.5%.
`Clc1ccc(-c2cc(-c3ccccn3)on2)c(Cl)c1` showed an activation of 0.1%.
For `Cc1cc(C)c(NC(=S)N2CCCC2C(=O)O)c(C)c1` (configuration not stated), the activation was 0.5%.
Work on `Cc1nc2nc[nH]n2c(=O)c1NC(=O)c1cccc(OCC(C)C)c1` yielded an activation of 0.1%.
In the case of `COc1cc(-c2nnc(NC(=O)CS(=O)(=O)c3ccc(Cl)cc3)o2)cc(OC)c1OC`, the activation is reported as 0.5%.
With `Cn1nccc1C(=O)NC1CCCc2c1cnn2-c1ccc(F)cc1F` (configuration not stated) the activation was 5% (active).
`O=C(CNCc1ccc(F)cc1)Nc1ccccc1-c1ccccc1` gave an activation of 0.6%.
`CC1=CCC2C(=O)N(c3cccc(C(=O)NC(C)c4ccccc4)c3)C(=O)C2C1` (configuration not stated) gave an activation of 0%.
